Laboratory results taken from PubChem BioAssay (Tox21).
Several values for one entry are separate records, joined by “and”; a condition that tells them apart may be missing. Identical values can stand only once. Inconclusive results are not listed. A call without a number means that no potency is given here. More than one record can exist for a structure, and the calls need not agree. Activity calls are given as the source filed them. Unless noted, calls follow the shape of the dose curve; as a rule, active = well fitted curve in the direction sought with a large enough effect in the repeat runs; inconclusive = weak or mixed curves; inactive = no such curve, though single readings can be large; an effect the other way counts as inactive or inconclusive.

Columns and labels:
[1] = qHTS assay for small molecule agonists of the p53 signaling pathway (AID 651631; calls by dose curve; also: nearly all actives have a fitted effect of over 15% in size; also: potency is read from the fitted curve at half-maximal effect); conditions: HCT-116 p53RE-bla reporter, beta-lactamase FRET ratio, 16 h; series mostly up to 73.3 µM
Procedure, shortened: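 Read-out is beta-lactamase FRET fluorescence measured 2 h after substrate addition at room temperature, in HCT-116 cells with a p53 response element-driven reporter exposed to compounds for 16 h at 37 °C.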

[2] = qHTS assay for small molecules that induce genotoxicity in human embryonic kidney cells expressing luciferase-tagged ATAD5 (AID 651632); conditions: HEK293T ATAD5-luciferase induction, 16 h; series mostly up to 83.3 µM; also: nearly all actives have a fitted effect of over 15% in size; also: potency is read from the fitted curve at half-maximal effect
Procedure, shortened: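 Increased luciferase signal from ATAD5-tagged reporter cells indicates DNA-damage-driven ATAD5 induction. HEK293T cells are treated for 16 hr at 37C before detection with Amplite.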

[3] = qHTS assay for small molecule agonists of the p53 signaling pathway - cell viability (AID 651633; calls by dose curve; also: nearly all actives have a fitted effect of over 30% in size; also: potency is read from the fitted curve at half-maximal effect); conditions: p53RE-bla HCT-116 viability, ATP luminescence, 16 h; series mostly up to 83.3 µM
Procedure, shortened: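 Viability counter-read: CellTiter-Glo luminescence (30 min, room temperature) in the same p53RE-bla plates. These plates had been exposed to compounds for 16 h at 37 C.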

[4] = qHTS assay for small molecule disruptors of the mitochondrial membrane potential - cell viability (AID 720634; calls by dose curve; also: nearly all actives have a fitted effect of over 20% in size; also: potency is read from the fitted curve at half-maximal effect); conditions: HepG2 viability, ATP luminescence (CellTiter-Glo), 1 h; series mostly up to 83.2 µM
Procedure, shortened: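 After overnight attachment at 37 C, HepG2 cells received compound or DMSO vehicle for 1 hr. Viability is then taken from ATP-driven luminescence following a 30 min room-temperature CellTiter-Glo step.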

[5] = qHTS assay to test for compound auto fluorescence at 590 nm (red) in HepG2 cells (AID 720674); conditions: HepG2 autofluorescence, red 540/590 nm, 1 h; series mostly up to 91.3 µM
Procedure, shortened: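 1 hr compound incubation on HepG2 cells, 37 C, 5% CO2; plate read ex 540 nm / em 590 nm; intensities reported as Rose Bengal sodium equivalents.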

[6] = qHTS assay to test for compound auto fluorescence at 535 nm (green) in HepG2 cells (AID 720675); conditions: green autofluorescence 485/535 nm, 1 h; series mostly up to 91.3 µM
[7] = qHTS assay to test for compound auto fluorescence at 460 nm (blue) in HEK293 cells (AID 720678); conditions: blue autofluorescence 405/460 nm; series mostly up to 91.3 µM; also: potency is read from the fitted curve at half-maximal effect
Procedure, shortened: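 HEK293 cells (2,000 per well, medium with 10% dialyzed FBS) attached for 4-5 hr at 37C, then received compound and stood overnight at 37C, 5% CO2. Blue fluorescence was read at Ex/Em 405/460 nm and expressed relative to triamterene.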

[8] = qHTS assay for small molecules that induce genotoxicity in human embryonic kidney cells expressing luciferase-tagged ATAD5 - cell viability (AID 651634; calls by dose curve; also: nearly all actives have a fitted effect of over 25% in size; also: potency is read from the fitted curve at half-maximal effect); conditions: HEK293T ATAD5-luc cells viability, CellTiter-Fluor, 15.5 h; series mostly up to 83.3 µM
Procedure, shortened: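 Cytotoxicity counterscreen in HEK293T cells bearing an ATAD5-luciferase reporter: live-cell protease activity measured by CellTiter-Fluor fluorescence after 15.5 hr compound exposure.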

[9] = qHTS assay for small molecule disruptors of the mitochondrial membrane potential (AID 720635); conditions: HepG2 mitochondrial membrane potential, Mito-MPS dye ratio; series mostly up to 83.2 µM; also: potency is read from the fitted curve at half-maximal effect
Procedure, shortened: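 Mitochondrial membrane potential tracked with Mito-MPS dye, red aggregates (ex 540/em 590 nm) against green monomers (ex 490/em 535 nm). Compound treatment 1 hr at 37C, dye 30 min in HepG2.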

[10] = qHTS assay to test for compound auto fluorescence at 590 nm (red) in HEK293 cells (AID 720679); conditions: red autofluorescence 540/590 nm; series mostly up to 91.3 µM
Procedure, shortened: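 HEK293 cells (2,000/well, medium with 10% dialyzed FBS) attached for 4-5 hr at 37C, received 23 nL compound and were incubated overnight at 37C, 5% CO2. Red fluorescence was then read at 540/590nm Ex/Em, referenced to Rose Bengal sodium.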
Tags tell the direction and shape of the fitted curve or compound fluorescence and quenching.

Compound | Potency [1] | Potency [2] | Potency [3] | Potency [4] | outcome [5] | Potency [6] | Potency [7] | Potency [8] | Potency [9] | outcome [10] | fluorescence, relative to Rose Bengal [5] | fluorescence, % of fluorescein control [6] | fluorescence, % of triamterene [7] | fluorescence, % of fluorescent control [10]
COc1cc(C(=S)N2CCOCC2)ccc1O | inactive | inactive | inactive | inactive | inactive | inactive | inactive | – | – | – | – | – | – | –
Nc1cc(S(=O)(=O)O)cc2cc(S(=O)(=O)O)cc(O)c12 | inactive | – | inactive | inactive | inactive | inactive | – | inactive | inactive | inactive | – | – | – | –
[Cl][In]([Cl])[Cl] | inactive and 61.1 µM (active) | inactive | inactive | inactive | inactive | inactive | inactive | – | inactive | inactive | – | – | – | –
CCN(CC)C(=O)Nc1ccc(OCC(O)CNC(C)(C)C)c(C(C)=O)c1 (stereo not drawn) | inactive | – | inactive | inactive | inactive | inactive | inactive | inactive | – | inactive | – | – | – | –
C/C=C/c1ccc(OCC)c(O)c1 | inactive | inactive | inactive | inactive | inactive | inactive | inactive | – | 48.6 µM (active) | inactive | – | – | – | –
CCN(CC)c1ccc2c(C)cc(=O)oc2c1 | 30.9 µM (active) and 27.3 µM (active) | inactive | inactive | – | inactive | inactive | 39.8 µM [fluorescent] (active) | inactive | – | inactive | – | – | – | –
CCc1ccc(C(c2ccc(CC)cc2)C(Cl)Cl)cc1 | inactive | – | inactive | inactive | inactive | inactive | inactive | inactive | 49.3 µM (active) and 27.3 µM (active) | inactive | – | – | – | –
COC(c1ccccc1)(c1ccccc1)[C@H](Oc1nc(C)cc(C)n1)C(=O)O | inactive | inactive | inactive | inactive | inactive | inactive | inactive | – | inactive | inactive | – | – | – | –
O=c1n(CC2CO2)c(=O)n(CC2CO2)c(=O)n1CC1CO1 (stereo not drawn) | 13.3 µM (active) and 8.58 µM (active) and 8.63 µM (active) | 23.7 µM (active) and 24.2 µM (active) and 54.5 µM (active) | inactive | inactive | inactive | inactive | inactive | – | inactive | – | – | – | – | –
Cc1cc(Cc2cc(C)cc(C(C)(C)C)c2O)c(O)c(C(C)(C)C)c1 | 30.6 µM (active) | inactive | 13.8 µM (active) and 17.2 µM (active) | – | inactive | inactive | inactive | 61.4 µM (active) and 61.1 µM (active) | 1.23 µM (active) and 1.09 µM (active) | inactive | – | – | – | –
Cc1occc(=O)c1OC(=O)C(C)C | inactive | inactive | inactive | inactive | inactive | inactive | inactive | – | inactive | inactive | – | – | – | –
O=Cc1ccc(Cl)cc1 | inactive | – | inactive | inactive | inactive | inactive | inactive | inactive | – | inactive | – | – | – | –
CC1COc2c(N3CCN(C)CC3)c(F)cc3c(=O)c(C(=O)O)cn1c23 (stereo not drawn) | inactive | inactive | inactive | – | inactive | inactive | inactive | – | – | inactive | – | – | – | –
CC(C)(C)c1ccccc1 | inactive | – | inactive | inactive | inactive | inactive | inactive | inactive | – | – | – | – | – | –
Cc1cccc2n[nH]nc12 | inactive | – | inactive | inactive | inactive | inactive | inactive | inactive | inactive | inactive | – | – | – | –
O=C(O)CCc1ccccc1 | inactive | – | inactive | inactive | inactive | inactive | inactive | inactive | inactive | inactive | – | – | – | –
CN1C(=O)c2ccc([N+](=O)[O-])cc2C1=O | inactive | – | inactive | inactive | inactive | inactive | inactive | inactive | 61.1 µM (active) | inactive | – | – | – | –
O=C(O)c1cn(-c2ccc(F)cc2)c2cc(N3CCNCC3)c(F)cc2c1=O | inactive | – | inactive | inactive | inactive | inactive | inactive | inactive | – | – | – | – | – | –

Compound | Potency [1] | Potency [2] | Potency [3] | Potency [4] | outcome [5] | Potency [6] | Potency [7] | Potency [8] | Potency [9] | outcome [10] | fluorescence, relative to Rose Bengal [5] | fluorescence, % of fluorescein control [6] | fluorescence, % of triamterene [7] | fluorescence, % of fluorescent control [10]
CCCC(=O)c1ccccc1 | inactive | inactive | inactive | inactive | inactive | inactive | inactive | – | – | inactive | – | – | – | –
CC(=O)N[C@@H](CS)C(=O)O | inactive | – | inactive | inactive | inactive | inactive | inactive | inactive | – | inactive | – | – | – | –
Nc1nc2ccccc2[nH]1 | inactive | – | inactive | inactive | inactive | inactive | inactive | inactive | inactive | inactive | – | – | – | –
C=CC(=O)OCCCCCCCC | inactive | inactive | inactive | inactive | inactive | inactive | inactive | – | inactive | inactive | – | – | – | –
CC[C@@H](N)CO | inactive | – | inactive | inactive | inactive | inactive | inactive | inactive | – | inactive | – | – | – | –
OCC(CO)N[C@H]1C[C@](O)(CO)[C@@H](O)[C@H](O)[C@H]1O | inactive | inactive | inactive | inactive | inactive | inactive | inactive | – | inactive | inactive | – | – | – | –
Cc1scc2c1N(C(=O)CN1CCN(C)CC1)c1ccccc1NC2=O | inactive | inactive | inactive | inactive | inactive | inactive | inactive | inactive | – | inactive | – | – | – | –
C=CC(=O)OCCCCCCOC(=O)C=C | 11 µM (active) | – | inactive | inactive | inactive | inactive | inactive | 31 µM (active) | inactive | inactive | – | – | – | –
CC(=O)Nc1ccc(C(=O)CCl)cc1 | inactive and 24.3 µM (active) | inactive and 24.3 µM (active) | inactive and 30.6 µM (active) | inactive and 27.3 µM (active) | inactive | inactive | inactive | – | inactive and 27.3 µM (active) | – | – | – | – | –
O | inactive | – | inactive | inactive | inactive | inactive | inactive | inactive | 31 µM (active) | inactive | – | – | – | –
CC(=O)CC(C)=O | inactive | – | inactive | inactive | inactive | inactive | inactive | inactive | – | – | – | – | – | –
NC12CC3CC(CC(C3)C1)C2 | – | inactive | inactive | inactive | inactive | inactive | inactive | inactive | – | inactive | – | – | – | –
CCCCCC(=O)O[C@]1(C(C)=O)CC[C@H]2[C@@H]3CCC4=CC(=O)CC[C@]4(C)[C@H]3CC[C@@]21C | – | inactive | 26.6 µM (active) and 54.1 µM (active) | inactive | inactive | inactive | inactive | inactive | 11.9 µM (active) and 15.2 µM (active) | inactive | – | – | – | –
NC(=Nc1ccccc1)Nc1ccccc1 | – | 15 µM (active) | inactive | inactive | inactive | inactive | inactive | inactive | 3.35 µM (active) and 15.4 µM (active) | inactive | – | – | – | –
CN(C)c1ccc(C(=C2C=CC(=[N+](C)C)C=C2)c2ccccc2)cc1 | – | inactive | 23.7 µM (active) and 273 nM (active) | inactive and 17.2 µM (active) | inactive | inactive | inactive | – | 29.8 µM (active) and 77 nM (active) | – | – | – | – | –
CCCCCCCCCCCCCC[P+](CCCC)(CCCC)CCCC | – | inactive | 24.2 µM (active) and 15.4 µM (active) | 34.2 µM (active) and 24.3 µM (active) | inactive | inactive | inactive | – | 542 nM (active) and 486 nM (active) | inactive | – | – | – | –
CCCCCCCCCCCCCCCCCl | – | inactive | inactive | inactive | – | – | – | inactive | – | – | -0.733% [at 18.6 µM] (inactive) | -0.021% [at 18.6 µM] (inactive) | 0.0135% [at 18.6 µM] (inactive) | 0.199% [at 18.6 µM] (inactive)
O=C(OCc1ccccc1)c1ccc(O)cc1 | inactive | – | inactive | – | inactive | inactive | inactive | inactive | 13.3 µM (active) and 15.4 µM (active) | – | – | – | – | –
